Reference: PubChem BioAssay AID743195 (National Center for Advancing Translational Sciences (NCATS), 2013)
Some of the results follow. Inconclusive results are not listed. Activity calls are given as the source filed them. Calls follow the shape of the dose curve; as a rule, active = well fitted inhibition curve with a large enough effect; inconclusive = small, poorly fitted or top-dose-only effect; inactive = no such curve, though single readings can be large or run the other way.

Target: Aldehyde dehydrogenase 1A1 (Homo sapiens) (UniProt P00352)
Assay: Extended Characterization of HPGD Inhibitors: Counterscreen Against ALDH1A1
Conditions: recombinant ALDH1A1, NADH fluorescence, propionaldehyde/NAD+
Excerpt: The central role of HPGD is to inactivate prostaglandins such as prostaglandin E2 (PGE2) or prostaglandin D2 (PGD2). These prostaglandins are involved in a number of processes, including inflammation, differentiation, and cellular signaling, which makes HPGD an important target for pharmacological intervention. Aldehyde dehydrogenase 1 family, member A1 (ALDH1A1) catalyzes the NAD+ dependent oxidation of a variety of endogenous and exogenous aldehydes to the corresponding carboxylic acids. The enzyme is the critical step in the metabolic activation of retinoic acid, which plays an essential role as a nuclear receptor ligand. […] ALDH1A1 shares some homology with HPGD, and it served as a suitable anti-target of HPGD to determine chemical probe selectivity. The assay system is similar to the HPGD primary screening protocol. Inhibition of ALDH1A1 activity was screened by utilizing propionaldehyde as an electron donor and NAD+ as an electron acceptor/cofactor. An increase in the fluorescence intensity due to conversion of NAD+ to NADH was used to measure the enzyme activity. NIH Chemical Genomics Center [NCGC] NIH Molecular Libraries Probe Centers Network [MLPCN] MLPCN Grant: MH084681 Assay Submitter (PI): Structural Genomics Consortium
3 uL of enzyme (final concentration 50 nM) or buffer were dispensed into a 1,536-well solid-bottom black plate (Greiner Bio One, Monroe, NC) followed by pin-tool transfer (23 nL) of compound (final concentration range 324 pM to 57.2 uM) and control (Bay 11-7085 (CID-5353432), final concentration range 1.31 nM to 2.86 uM). Samples were incubated (RT, protected from light) for 15 minutes followed by a 1 uL substrate addition of NAD+ and Propionaldehyde (final concentrations of 1 mM and 80 uM, respectively). Plates were centrifuged at 1,000 rpm for 15 seconds, then read in kinetic mode on a ViewLux High-throughput CCD imager (Perkin-Elmer) equipped with standard UV fluorescence optics (340 nm excitation, 450 nm emission) for 10 minutes at 5 minute intervals. Data were normalized (Read […] - Read 10 min) against no-enzyme (positive) and enzyme-containing (neutral) wells.

Chain of Aldehyde dehydrogenase 1A1 (Homo sapiens) (P00352 whole entry, looked up): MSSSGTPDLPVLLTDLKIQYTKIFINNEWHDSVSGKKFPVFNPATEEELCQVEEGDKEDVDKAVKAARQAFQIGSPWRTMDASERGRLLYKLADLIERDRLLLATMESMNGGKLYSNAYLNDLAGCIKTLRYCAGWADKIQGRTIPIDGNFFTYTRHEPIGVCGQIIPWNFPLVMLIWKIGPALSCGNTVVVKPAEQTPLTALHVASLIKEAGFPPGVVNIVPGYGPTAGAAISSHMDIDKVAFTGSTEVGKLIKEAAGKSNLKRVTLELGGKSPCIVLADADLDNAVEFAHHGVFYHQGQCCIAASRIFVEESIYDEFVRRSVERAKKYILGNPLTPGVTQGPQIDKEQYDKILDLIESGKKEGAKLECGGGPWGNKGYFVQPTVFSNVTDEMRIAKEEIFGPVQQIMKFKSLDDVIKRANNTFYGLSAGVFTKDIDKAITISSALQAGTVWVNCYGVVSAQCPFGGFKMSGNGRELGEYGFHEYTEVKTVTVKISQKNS

Structure (SMILES) | Potency
Cc1cc(C)nc(NC(=S)N2CCN(c3cccc(C#N)c3)CC2)c1 | 3.83 µM (active)
Cc1cc(C)nc(NC(=S)N2CCN(c3ccc4nonc4c3)CC2)c1 | 12.1 µM (active)
COc1ccnc(NC(=S)N2CCN(c3ncc(C(F)(F)F)cc3Cl)CC2)c1 | 1.92 µM (active)
COc1cccc(NC(=S)N2CCN(c3ccc(Cl)cc3Cl)CC2)n1 | 1.08 µM (active)
Cc1cc(C)nc(NC(=S)N2CCN(c3ccc(Cl)cc3C(F)(F)F)CC2)c1 | 7.64 µM (active)
Cc1cc(C)nc(NC(=S)N2CCN(c3ccc(Cl)cc3F)CC2)c1 | 4.82 µM (active)
Cc1cc(C)nc(NC(=S)N2CCN(c3cccc(C(F)(F)F)c3)CC2)c1 | 15.2 µM (active)
FC(F)(F)c1cccc(N2CCN(C(=S)Nc3ccncc3)CC2)c1 | 27.1 µM (active)
Cc1ccc(N2CCN(C(=S)Nc3cc(C)ccn3)CC2)cc1 | 3.83 µM (active)
COc1cccc(NC(=S)N2CCN(c3ccccc3C(F)(F)F)CC2)n1 | 2.15 µM (active)
